Assay outcomes as filed in PubChem BioAssay.
aSyn yeast inh – qHTS of alpha-syn Inhibitors; Yeast expressing alpha-synuclein, growth rescue, BacTiter-Glo, 24 h; Potency, µM (top dose mostly 46.1 µM), for inactives: at the top dose growth rescue (activation), hits mostly activators; 370,000 tested, 0.14% active; AID 652106, 2013; note: % of control where 0% means no effect; nearly all actives have a fitted effect of over 65% in size
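Readout is rescue of growth in alpha-synuclein-expressing yeast, so inhibitors of toxicity appear as activators. Growth after 24 hr at 30 deg C in galactose medium is quantified by luminescence.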
Rango release inh – qHTS Assay for Inhibitors of RanGTP induced Rango (Ran-regulated importin-beta cargo) - Importin beta complex dissociation; Biochemical FRET Rango-importin beta, RanGTP-induced dissociation; Potency, µM (doses to about 46.1 µM), for inactives: top-dose activity change, negative = inhibition; 340,000 tested, 0.071% active; AID 540253, 2011; calls by dose curve; note: % of control where 0% means no effect; nearly all actives have a fitted effect of over 45% in size
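Compounds preincubate 5 min with complex of recombinant Rango and importin beta in PBS with 1 mM DTT. Ran (0.6 uM) loaded with 2 mM GTP plus 0.2 uM RCC1 starts dissociation; FRET is recorded 45 min later.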
TDP43 rescue – qHTS of TDP-43 Inhibitors; TDP-43 expressing yeast growth rescue, BacTiter-Glo, 24 h; Potency, µM (series often up to 46.1 µM), for the others: at the top dose growth rescue (activation), usual class: activators; 410,000 tested, 1.8% active; AID 652104, 2013; note: % of control where 0% means no effect; nearly all actives have a fitted effect of over 50% in size
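Luminescence from BacTiter-Glo reports growth of TDP-43-expressing yeast after 24 hr at 30 deg C with compound. Cells were raffinose-pregrown to mid-log, then seeded in galactose medium at OD600=0.02.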
ASM inhibitor – Inhibitors of Secretory Acid Sphingomyelinase (S-ASM): qHTS. Sphingomyelin phosphodiesterase (Homo sapiens), P17405. placental ASM, HMU-PC fluorogenic substrate, 60 min. Potency, µM (doses to about 57.5 µM), inactives show at the top dose activity change, negative = inhibition, usual class: inhibitors. 340,000 tested, 0.006% active
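Human placenta-derived ASM enzyme was preincubated with compound for 10 minutes at room temperature, then given fluorogenic substrate HMU-PC0 (9 uM final) for 60 minutes at 37 °C; a pH 10 stop preceded fluorescence reading at Ex 386/Em 447 nm.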
Abeta rescue – qHTS for compounds that reverse cellular toxicity of Amyloid beta (A-beta) peptide in yeast: Primary Screen; yeast expressing A-beta42, growth rescue, OD600, 48 h; response scale: 0% DMSO, 100% iron-clioquinol control; Potency, µM (doses to about 46.1 µM), actives largely listed as activators; 410,000 tested, 0.063% active; note: nearly all actives have a fitted effect of over 55% in size
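Yeast growth medium received pinned compounds, then yeast cells expressing toxic A-beta were added; plates incubated at 30 C for 48 hr. Growth read as absorbance at 600 nm, normalized to DMSO and equimolar FeCl3 plus clioquinol controls.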
Rango complex inh – qHTS Assay for Inhibitors of Rango (Ran-regulated importin-beta cargo) - Importin beta complex formation | Importin subunit beta-1 (Homo sapiens), Q14974 | Rango CFP/YFP FRET sensor + importin beta, 45 min | Potency, µM (highest dose often 92.2 µM), for inactives: at the highest dose inhibition of complex formation | 340,000 tested, 0.031% active; calls by dose curve;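 note: 0% = DMSO wells and 100% = buffer wells lacking importin beta; nearly all actives have a fitted effect of over 15% in size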
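Inhibition scored from the CFP 486 nm/YFP 530 nm FRET ratio 45 min after adding 0.125 microM importin beta to 50 nM Rango biosensor preincubated 5 min with compound (room temperature, PBS with DTT, Tween-20, BSA). No-importin wells as positive control.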
* = called active by the depositor; i = inactive; ? = inconclusive; . = no result shown; [ ] = another dose, or the depositor's remark. Rows were chosen to be rich in hits. Some 2% of all compounds tested hit in one or more screens of this group. Unless noted, calls come from the whole dose curve; as a rule, active = well fitted curve in the direction sought with a large enough effect; inconclusive = small, poorly fitted or top-dose-only effect, or another doubt; inactive = no such curve, though single readings can be large; an effect the other way counts as inactive or inconclusive. Potency is the fitted concentration of half-maximal effect.

SMILES	aSyn yeast inh	Rango release inh	TDP43 rescue	ASM inhibitor	Abeta rescue	Rango complex inh
CC(C)(C)n1cnc2cc(NCc3ccccc3Cl)ccc21	.	.	14.7%	.	i	.
O=c1c2sc3ccccc3c2n(Cc2cccc(C(F)(F)F)c2)c(=O)n1Cc1ccc(F)cc1	.	.	-15.3%	.	i	.
S=C(NCCSCc1ccc(Cl)cc1Cl)Nc1ccccc1	5.7%	-20.9%	15.8µM*	-20.8%	i	2.1%
C1=C(c2ccccc2)Nc2ncnn2C1c1ccccc1 (stereo not given)	-2.5%	?	20µM*	52.9%	i	?
CC(NC(=O)c1nn(C)c2c1CSc1ccccc1-2)c1ccccc1 (stereo not given)	.	.	17.8µM*	.	i	.
CC(=O)Nc1ccc(/C=C/c2ccncc2)cc1	4.2%	.	.	.	.	.
CC(C)(C)NC(=S)N1CCC(C(=O)c2ccc(F)cc2)CC1	4.9%	-4.9%	19.7%	-3.2%	i	-1.0%
Oc1ccc(C=NNc2ccccn2)c(O)c1	2.9%	3.8%	17.2%	3.7%	i	-5.1%
O=C(CSc1nccn1Cc1ccccc1)Nc1nc2ccccc2s1	18.1%	.	12.2%	.	i	.
Cc1cccc(OCCSc2nc3ccccc3n2CC(=O)N2CCOCC2)c1	.	.	14.8%	.	i	.
Cc1cccc(C)c1NC(=O)c1nc(S(=O)(=O)Cc2ccccc2)ncc1Cl	18.7%	6.7%	10µM*	-0.4%	i	-1.2%
COc1cc(C)ccc1S(=O)(=O)NC(=O)C1(C)CCN1C(=O)C1(c2ccc(Cl)cc2)CCC1 (stereo not given)	-1.2%	.	28.2µM*	.	i	.
C[C@@H]1C=CC(=O)O[C@@H]1c1ccc(Cl)cc1	-16.3%	15.9%	12.6µM*	-7.3%	i	2.5%
Oc1ccc(Br)cc1/C=N/Nc1ncc(-c2ccccc2)cn1	5.8%	-29.9%	5.3%	-2.3%	i	?
COCCN1CCN(Cc2ccc(C(=O)NC(C)C)cc2)C(=O)C1=O	.	.	23.0%	.	i	.
Cc1cccc(CS(=O)(=O)c2ncc(Cl)c(C(=O)Nc3c(C)cccc3C)n2)c1	2.4%	-0.7%	?	-2.0%	i	0.0%
COc1ccc(-c2nc3c(C#N)c[nH]n3c2NC2CCCC2)cc1	.	.	24.5%[9.22 µM]	.	i	.
CS(=O)(=O)c1ncc(Cl)c(C(=O)Nc2ccc(OC(F)F)cc2)n1	13.0%	9.8%	.	1.9%	i	-3.6%
CCOc1ccc(C2=C(C(=O)CC)Sc3nncn3N2C(=O)CC)cc1	.	.	20µM*	.	i	.
Cc1cccc(-c2cc(C(=O)NCc3ccccn3)c3ccccc3n2)c1	-2.7%	4.6%	35.5µM*	-1.3%	i	-3.9%
COc1cc(C(O)c2nc(-c3csc4ccccc34)cs2)ccc1F (stereo not given)	?	.	20µM*	.	?	.
Cc1ccc(-c2cc(-c3ccccc3)c(C#N)c(N)n2)o1	-65.3%	?	22.4µM*	i	i	?
CC(C)NC(=O)C1(N2C(=O)c3ccccc3C2=O)CCCC1	-6.9%	-8.7%	11.2µM*	-1.7%	i	0.8%
Cc1nc(SCC(=O)Nc2nc3ccccc3s2)c(C#N)c(C)c1C	?	?	6.5%	-0.9%	i	?
